Values joined by “and” are separate entries in the source; they are usually repeats but may differ in a detail not shown here. Identical values can stand only once. Some compounds were tested as several samples or in several runs, with calls that do not always agree. Active and inactive are the calls of the source. Rule for the calls: active = hit-call score of the fitted dose curve at least 0.9, where 1 is the maximum; inactive = score below 0.9.
Experiment: ATG_PXRE_CIS: Attagene CIS-FACTORIAL HepG2 Assay for human Pregnane X Receptor Element (PXRE) (AID 2282957)
Conditions: HepG2 Attagene CIS-FACTORIAL PXRE reporter, mRNA; actives raise or lower the signal
Description: ATG_CIS is a cell-based, multiplexed-readout assay that uses HepG2, a human liver cell line, with measurements taken at 24 hours after chemical dosing in a 24-well plate.ATG_PXRE_CIS is one of 52 assay component(s) measured or calculated from the ATG_CIS assay. It is designed to make measurements of mRNA induction, a form of inducible reporter, as detected with fluorescence intensity signals by Reverse transcription polymerase chain reaction (RT-PCR) and Capillary electrophoresis technology.Data from the assay component ATG_PXRE_CIS was analyzed into 1 assay endpoint. This assay endpoint, ATG_PXRE_CIS, was analyzed with bidirectional fitting relative to DMSO as the negative control and baseline of activity. Using a type of inducible reporter, measures of mRNA for gain or loss-of-signal activity can be used to understand the reporter gene at the transcription factor-level as they relate to the gene NR1I2. Furthermore, this assay endpoint can be referred to as a primary readout, because this assay has produced multiple assay endpoints where this one serves a reporter gene function. To generalize the intended target to other relatable targets, this assay endpoint is annotated to the nuclear receptor intended target family, where the subfamily is non-steroidal.
Human liver HepG2 cells are transiently transfected with multiple reporter transcription units (MRTUs) in 6-well plates using FuGene 6 reagent (Roche; 3 ml FuGene/1 mg DNA). The MRTU constructs are regulated by a cis-regulating element (promoter). […] A major difference between the CIS and TRANS system is that in CIS activities of endogenous TFs are measured, whereas the TRANS assay evaluates changes in activities of exogenous, chimeric NR-Gal4 proteins. […] At the end of 24 hour incubation, total RNA was isolated using TriZol reagent (Invitrogen). The isolated RNA is then reverse-transcribed using oligo(dT) primer and Mo-MLV reverse transcriptase (Invitrogen) with DNAse I (Ambion) treatment for 30 min. The one-tenth of the produced cDNA was amplified by PCR using Taq DNA polymerase (Invitrogen) and two reporter sequence-specific primers. The PCR products were fluorescently labeled by primer extension with 6-arboxyfluorescein (6-FAM) 5'-labeled reporter sequence-specific primer (2 min at 95 C, 20 s at 68 C and 10 min at 72 C) and these products were digested with 5U of HpaI (New England Biolabs) for 2h at 37 C. The fragments were purified using Qiaquick PCR columns (Qiagen), analyzed on an ABI 3130xL genetic analyzer (Applied Biosystems) with peak positions identified by using a set of X-rhodamine (ROX)-labeled MapMarker1000 molecular weight standards (BioVentures). The raw capillary electrophoresis data was processed using Attagraph software (Attagene).
In the case of `OCCCl`, the outcome is reported as “inactive”.
For `CCC(C)c1ccc(O)cc1` (stereo not given), the AC50 was 26.5 µM (active).
In the case of `O=Cc1ccco1`, the outcome is reported as “inactive”.
In the case of `O=C(N[C@H](c1ccccc1)[C@@H]1CN2CCC1CC2)c1c(Cl)ccc(C(F)(F)F)c1Cl`, the AC50 is reported as 0.458 µM (active).
In the case of `CCOc1cccc(C2(N3CCN(c4ccccc4)CC3)CCC(C)CC2)c1` (stereo not given), the outcome is reported as “inactive”.
With `CCOC(=O)[C@]1(c2ccccc2)Oc2ccccc2[C@@H]1N` the AC50 was 9.53 µM (active).
In the case of `Cc1cccc(N)c1N`, the outcome is reported as “inactive”.
For `Nc1ccc(Cl)cc1N`, the AC50 was 26.1 µM (active).
With `O=[N+]([O-])C(Br)(CO)CO` the AC50 was 158 µM (active).
In the case of `CC(O)CCO` (stereo not given), the AC50 is reported as 27 µM (active).
With `Nc1ccc(N=Nc2ccccc2)cc1` the AC50 was 57.7 µM (active).
With `C[C@]12C=CC3=C4CCC(=O)C=C4CC[C@H]3[C@@H]1CC[C@@H]2O` the outcome was “inactive” and the AC50 was 40.2 µM (active) and 57.3 µM (active).
With `Cc1ccc([N+](=O)[O-])cc1` the outcome was “inactive”.
In the case of `CS(=O)(=O)NC(=O)c1cc(Oc2ccc(C(F)(F)F)cc2Cl)ccc1[N+](=O)[O-]`, the AC50 is reported as 8.23 µM (active).
For `Brc1ccc(Oc2ccccc2)cc1`, the outcome was “inactive”.
For `CNC(=O)Oc1cccc2c1OC(C)(C)C2`, the AC50 was 17.1 µM (active).
With `CN(C)c1ccc(C(=O)c2ccc(N(C)C)cc2)cc1` the AC50 was 3.72 µM (active).
In the case of `ClCCOCCCl`, the outcome is reported as “inactive”.
For `Cc1ccc(N)c(N)c1`, the outcome was “inactive”.
With `c1ccc2c(c1)-c1cccc3cccc-2c13` the AC50 was 26 µM (active).
In the case of `COc1cc(C=O)cc2c1[C@H](COC(N)=O)[C@]1(OC(C)=O)ON2C[C@H]2[C@@H]1N2C(C)=O`, the AC50 is reported as 8.47 µM (active).
With `c1ccc(NNc2ccccc2)cc1` the outcome was “inactive”.
In the case of `Oc1ccc2ccc3cccc4ccc1c2c34`, the AC50 is reported as 13 µM (active).
In the case of `CCCCC(CC)COC(=O)c1ccc(C(=O)OCC(CC)CCCC)c(C(=O)OCC(CC)CCCC)c1` (stereo not given), the outcome is reported as “inactive”.
In the case of `Clc1ccc(Cl)c(Cl)c1`, the AC50 is reported as 58.4 µM (active).
With `Nc1ccc([N+](=O)[O-])cc1` the outcome was “inactive”.
In the case of `CCC12COCN1COC2`, the outcome is reported as “inactive”.
In the case of `C1=Cc2cccc3cccc1c23`, the AC50 is reported as 16.2 µM (active).
In the case of `CCCCCCCCn1sccc1=O`, the AC50 is reported as 18.5 µM (active).
For `O=[N+]([O-])c1ccc(Oc2ccc(Cl)cc2Cl)cc1`, the AC50 was 25.8 µM (active).
For `N#CC(Br)Br`, the outcome was “inactive”.
For `CCC[CH2][Sn]([Cl])([CH2]CCC)[CH2]CCC`, the outcome was “inactive”.
With `CCNS(=O)(=O)C(F)(F)C(F)(F)C(F)(F)C(F)(F)C(F)(F)C(F)(F)C(F)(F)C(F)(F)F` the AC50 was 3.71 µM (active) and 6.95 µM (active) and 12.9 µM (active).
With `CCCSC(=O)N(CCC)CCC` the AC50 was 27.1 µM (active).
For `CC(C)(C)C(O)(CCc1ccc(Cl)cc1)Cn1cncn1` (stereo not given), the AC50 was 2.45 µM (active).
In the case of `CCCCCCCCCCCCCN1CC(C)OC(C)C1` (stereo not given), the AC50 is reported as 8 µM (active).
With `O=C(O)C1C2CCC(O2)C1C(=O)O` (stereo not given) the AC50 was 68.6 µM (active).
With `Nc1ccc(Cc2ccc(N)cc2)cc1` the outcome was “inactive”.
With `c1ccc(C2CO2)cc1` (stereo not given) the AC50 was 34.8 µM (active).

Source: PubChem BioAssay (EPA / NIEHS)
